Experimental data from PubChem BioAssay AID1159580 (chemical genetic matrix, 2015).
Out of some 5,500 compounds screened, about 2,000 (36%) were called active. Another 18% or so got no clear call; they are omitted. No stated cut-off is given here; in the data, active means normalized growth mostly below about 0.91 (no sharp cut-off); inconclusive means no clear call, values can overlap the other calls; inactive means mostly above about 0.92. This is one part of the list.

Test: chemical genetic growth profiling, strain panel (AID 1159580);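 further: tested at 20 µM; growth read once vehicle control cultures reached saturation at 30 °C; 1 = growth at the plate median or of vehicle wells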
Conditions: growth OD
[1] = S. cerevisiae deletion strains, locus YAL013W, strain DEP1, stronger effect = lower value
[2] = S. cerevisiae deletion strains, locus YBR229C, strain ROT2, stronger effect = lower value
[3] = S. cerevisiae deletion strains, locus YDL101C, strain DUN1, stronger effect = lower value
[4] = S. cerevisiae deletion strains, locus YDL134C, strain PPH21, stronger effect = lower value
[5] = S. cerevisiae deletion strains, locus YDR150W, strain NUM1, stronger effect = lower value
[6] = S. cerevisiae deletion strains, locus YEL061C, strain CIN8, stronger effect = lower value
[7] = S. cerevisiae deletion strains, locus YGR078C, strain PAC10, stronger effect = lower value
[8] = S. cerevisiae deletion strains, locus YHR030C, strain SLT2, stronger effect = lower value
[9] = S. cerevisiae deletion strains, locus YHR087W, strain rtc3, stronger effect = lower value
[10] = S. cerevisiae deletion strains, locus YJL187C, strain SWE1, stronger effect = lower value
[11] = S. cerevisiae deletion strains, locus YJR043C, strain POL32, stronger effect = lower value
[12] = S. cerevisiae deletion strains, locus YJR075W, strain HOC1, stronger effect = lower value
[13] = S. cerevisiae deletion strains, locus YLR039C, strain RIC1, stronger effect = lower value
[14] = S. cerevisiae deletion strains, locus YLR058C, strain SHM2 (second series), stronger effect = lower value
[15] = S. cerevisiae deletion strains, locus YLR085C, strain ARP6, stronger effect = lower value
[16] = S. cerevisiae deletion strains, locus YLR262C, strain YPT6, stronger effect = lower value
[17] = S. cerevisiae deletion strains, locus YML094W, strain GIM5, stronger effect = lower value
[18] = S. cerevisiae deletion strains, locus YMR219W, strain ESC1, stronger effect = lower value
[19] = S. cerevisiae deletion strains, locus YMR263W, strain SAP30, stronger effect = lower value
[20] = S. cerevisiae deletion strains, locus YNL128W, strain TEP1, stronger effect = lower value
[21] = S. cerevisiae deletion strains, locus YNL153C, strain GIM3, stronger effect = lower value
[22] = S. cerevisiae deletion strains, locus YNL298W, strain CLA4 (second series), stronger effect = lower value
[23] = S. cerevisiae deletion strains, locus YNL322C, strain KRE1, stronger effect = lower value
[24] = S. cerevisiae deletion strains, locus YNR030W, strain Alg12, stronger effect = lower value
[25] = S. cerevisiae deletion strains, locus YOL006C, strain TOP1, stronger effect = lower value
[26] = S. cerevisiae deletion strains, locus YPL055C, strain LGE1, stronger effect = lower value
[27] = S. cerevisiae deletion strains, locus YPL241C, strain CIN2, stronger effect = lower value
[28] = S. cerevisiae deletion strains, locus YPR135W, strain CTF4, stronger effect = lower value
[29] = S. cerevisiae strains, strain wild type, stronger effect = lower value
[30] = S. cerevisiae deletion strains, locus YKL190W, strain CNB1, stronger effect = lower value
[31] = S. cerevisiae deletion strains, locus YMR307W, strain GAS1, stronger effect = lower value
[32] = S. cerevisiae deletion strains, locus YGR229C, strain SMI1, stronger effect = lower value

Measured: normalized growth

NC(=NS(=O)(=O)c1cc(C(F)(F)F)cc(C(F)(F)F)c1)c1cccs1
inactive: [1] 0.975 | [2] 0.977 | S. cerevisiae deletion strains, locus YCL061C, strain MRC1, stronger effect = lower value 0.996 | [3] 0.994 | [4] 0.984 | [5] 0.969 | [6] 0.934 | [7] 0.963 | [8] 0.975 | [9] 1.01 | [10] 0.987 | [11] 0.957 | [14] 0.967 | [15] 0.928 | [17] 0.927 | [18] 0.982 | [19] 0.978 | [20] 1 | [21] 0.991 | [22] 0.933 | [23] 0.977 | [24] 0.942 | [25] 0.949 | [26] 0.9 | [27] 0.946 | [28] 0.877 | [29] 0.978
active: [12] 0.89 | [13] 0.561 | [16] 0.578

NC(N)=NC(N)=Nc1cc(C(F)(F)F)cc(C(F)(F)F)c1
inactive: [1] 1 | [2] 0.999 | [3] 0.992 | [5] 0.998 | [6] 1.02 | [7] 0.995 | [8] 0.983 | [9] 0.99 | [10] 1 | [11] 1.01 | [12] 0.977 | [30] 1.01 | [13] 1.01 | [14] 1.01 | [15] 1.03 | [16] 1.01 | [17] 0.956 | [18] 1 | [19] 1.01 | [31] 0.963 | [21] 0.993 | [22] 0.988 | [23] 0.987 | [24] 1.01 | [26] 0.999 | [27] 1.12 | [28] 1 | [29] 1.01

c1ccc2c(c1)CCc1c-2[nH]c2ccccc12
active: [1] 0.641 | [2] 0.682 | [3] 0.62 | [4] 0.461 | [5] 0.704 | [6] 0.415 | [7] 0.732 | [32] 0.735 | [8] 0.137 | [9] 0.748 | [11] 0.751 | [12] 0.562 | [13] 0.162 | [14] 0.827 | [15] 0.109 | [16] 0.142 | [17] 0.467 | [18] 0.783 | [19] 0.634 | [21] 0.7 | [22] 0.23 | [23] 0.91 | [24] 0.418 | [25] 0.115 | [26] 0.322 | [27] 0.416 | [28] 0.294

c1ccc2c3c([nH]c2c1)CNCC3
inactive: S. cerevisiae deletion strains, locus YBR021W, strain FUR4, stronger effect = lower value 1.01 | [2] 0.999 | S. cerevisiae deletion strains, locus YCL029C, strain bik1, stronger effect = lower value 1.02 | S. cerevisiae deletion strains, locus YDL035C, strain GPR1, stronger effect = lower value 0.991 | S. cerevisiae deletion strains, locus YDL074C, strain BRE1, stronger effect = lower value 1.01 | [3] 1.01 | S. cerevisiae deletion strains, locus YDL185W, strain tfp1, stronger effect = lower value 1.01 | S. cerevisiae deletion strains, locus YDL192W, strain arf1, stronger effect = lower value 0.997 | S. cerevisiae deletion strains, locus YDR101C, strain arx1, stronger effect = lower value 1.02 | [5] 1 | S. cerevisiae deletion strains, locus YDR162C, strain NBP2, stronger effect = lower value 0.965 | S. cerevisiae deletion strains, locus YDR318W, strain mcm21, stronger effect = lower value 0.979 | S. cerevisiae deletion strains, locus YDR388W, stronger effect = lower value 0.997 | S. cerevisiae deletion strains, locus YDR502C, strain sam2, stronger effect = lower value 1.01 | [6] 0.997 | S. cerevisiae deletion strains, locus YER110C, stronger effect = lower value 1 | S. cerevisiae deletion strains, locus YER155C, strain BEM2, stronger effect = lower value 1.01 | S. cerevisiae deletion strains, locus YER167W, strain BCK2, stronger effect = lower value 0.999 | S. cerevisiae deletion strains, locus YGL078C, strain dbp3, stronger effect = lower value 0.997 | S. cerevisiae deletion strains, locus YGL086W, strain mad1, stronger effect = lower value 1.02 | S. cerevisiae deletion strains, locus YGL248W, strain PDE1, stronger effect = lower value 0.994 | [7] 1 | S. cerevisiae deletion strains, locus YGR135W, strain pre9, stronger effect = lower value 0.97 | S. cerevisiae deletion strains, locus YGR252W, strain gcn5, stronger effect = lower value 0.906 | [8] 1 | S. cerevisiae deletion strains, locus YHR079C, strain IRE1 (second series), stronger effect = lower value 1.01 | S. cerevisiae deletion strains, locus YHR094C, strain hxt1, stronger effect = lower value 1 | S. cerevisiae deletion strains, locus YHR129C, strain ARP1, stronger effect = lower value 1.01 | S. cerevisiae deletion strains, locus YHR200W, strain rpn10, stronger effect = lower value 1 | S. cerevisiae deletion strains, locus YIL066C, strain RNR3, stronger effect = lower value 1 | S. cerevisiae deletion strains, locus YIL073C, strain SPO22, stronger effect = lower value 1.05 | S. cerevisiae deletion strains, locus YIL125W, strain kgd1, stronger effect = lower value 1.02 | S. cerevisiae deletion strains, locus YIR030C, strain dcg1, stronger effect = lower value 1.01 | S. cerevisiae deletion strains, locus YJL095W, strain BCK1, stronger effect = lower value 0.987 | S. cerevisiae deletion strains, locus YJL134W, strain LCB3, stronger effect = lower value 0.999 | S. cerevisiae deletion strains, locus YJL168C, strain set2, stronger effect = lower value 1 | S. cerevisiae deletion strains, locus YJL187C, strain SWE1 (second series), stronger effect = lower value 0.997 | [11] 1.01 | S. cerevisiae deletion strains, locus YKL009W, strain mrt4, stronger effect = lower value 1.01 | S. cerevisiae deletion strains, locus YKL068W, stronger effect = lower value 1 | S. cerevisiae deletion strains, locus YKL085W, strain MDH1 (second series), stronger effect = lower value 1 | S. cerevisiae deletion strains, locus YKL085W, strain MDH1, stronger effect = lower value 1 | [30] 1 | S. cerevisiae deletion strains, locus YKR001C, strain vps1, stronger effect = lower value 1.02 | [13] 1.01 | S. cerevisiae deletion strains, locus YLR058C, strain SHM2, stronger effect = lower value 0.985 | S. cerevisiae deletion strains, locus YLR102C, strain apc9, stronger effect = lower value 1 | [16] 0.993 | S. cerevisiae deletion strains, locus YLR268W, strain sec22, stronger effect = lower value 1.03 | S. cerevisiae deletion strains, locus YLR330W, strain CHS5, stronger effect = lower value 1.01 | S. cerevisiae deletion strains, locus YLR342W, strain FKS1 (second series), stronger effect = lower value 0.976 | S. cerevisiae deletion strains, locus YLR371W, strain rom2, stronger effect = lower value 1.02 | S. cerevisiae deletion strains, locus YLR418C, strain cdc73, stronger effect = lower value 0.96 | S. cerevisiae deletion strains, locus YML016C, strain PPZ1, stronger effect = lower value 0.997 | S. cerevisiae deletion strains, locus YML032C, strain rad52, stronger effect = lower value 0.966 | S. cerevisiae deletion strains, locus YML124C, strain tub3, stronger effect = lower value 0.996 | S. cerevisiae deletion strains, locus YMR078C, strain ctf18, stronger effect = lower value 1.02 | S. cerevisiae deletion strains, locus YMR223W, strain ubp8, stronger effect = lower value 0.972 | [19] 1 | [31] 1.02 | S. cerevisiae deletion strains, locus YNL067W, strain RPL9B, stronger effect = lower value 1 | [20] 1.01 | [21] 0.997 | S. cerevisiae deletion strains, locus YNL233W, strain BNI4, stronger effect = lower value 1 | S. cerevisiae deletion strains, locus YNL250W, strain rad50, stronger effect = lower value 1.01 | S. cerevisiae deletion strains, locus YNL271C, strain bni1, stronger effect = lower value 1.01 | S. cerevisiae deletion strains, locus YNL298W, strain CLA4, stronger effect = lower value 0.99 | S. cerevisiae deletion strains, locus YNL307C, strain MCK1, stronger effect = lower value 1.01 | S. cerevisiae deletion strains, locus YNR052C, strain pop2, stronger effect = lower value 0.971 | [25] 1.06 | S. cerevisiae deletion strains, locus YOL012C, strain htz1 0.744 | S. cerevisiae deletion strains, locus YOL147C, strain pex11, stronger effect = lower value 1 | S. cerevisiae deletion strains, locus YOR061W, strain CKA2, stronger effect = lower value 0.998 | S. cerevisiae deletion strains, locus YOR069W, strain VPS5, stronger effect = lower value 1 | S. cerevisiae deletion strains, locus YOR136W, strain idh2, stronger effect = lower value 1.02 | S. cerevisiae deletion strains, locus YOR144C, strain elg1, stronger effect = lower value 1.01 | S. cerevisiae deletion strains, locus YOR184W, strain ser1, stronger effect = lower value 1 | S. cerevisiae deletion strains, locus YOR316C, strain cot1, stronger effect = lower value 1.01 | [26] 0.983 | [27] 0.988 | S. cerevisiae deletion strains, locus YPR119W, strain clb2, stronger effect = lower value 1.01 | S. cerevisiae deletion strains, locus YPR141C, strain kar3, stronger effect = lower value 1.01 | S. cerevisiae deletion strains, locus YPR163C, strain tif3, stronger effect = lower value 1.01 | S. cerevisiae deletion strains, locus YPR167C, strain met16, stronger effect = lower value 0.992 | S. cerevisiae deletion strains, strain wtn01, stronger effect = lower value 1.03 | [29] 0.989

CN1CCCC12NCCc1c2[nH]c2ccccc12 (stereo unspecified)
inactive: [1] 0.993 | [2] 1 | [3] 1 | [5] 0.98 | [6] 0.998 | [7] 0.993 | [32] 0.997 | [8] 0.981 | [9] 0.986 | [11] 0.999 | [12] 0.973 | [13] 0.976 | [14] 0.987 | [15] 0.991 | [16] 0.976 | [17] 1.06 | [18] 1.01 | [19] 0.985 | [21] 1 | [22] 0.982 | [23] 1 | [24] 0.965 | [26] 1.01 | [27] 0.969 | [28] 1.03
